The source made the active and inactive calls. The calls were made as follows: active = hit-call score of the fitted dose curve at least 0.9, where 1 is the maximum; inactive = score below 0.9.
The molecules below were run on Cytochrome P450 4A22 (Homo sapiens) (UniProt Q5TCH4) (assay: LTEA_HepaRG_CYP4A22: Life Technologies and Expression Analysis (LTEA) Assay for Cytochrome P450 4A22 (CYP4A22) using HepaRG (AID 2283495)). Settings: mRNA level, 48 h; actives raise or lower the signal.
In short: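 Cryopreserved HepaRG cells, plated and cultured 48 h, then switched to serum-free induction medium and treated 48 h (duplicates, up to 100 uM, half-log steps, 0.5% DMSO). Expression change of CYP4A22 was fitted bidirectionally against vehicle.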

| Structure (SMILES) | outcome | AC50 |
| --- | --- | --- |
| COc1cc(C=O)ccc1O | inactive |  |
| COC(=O)c1ccc(O)cc1 | inactive |  |
| C=CCc1ccc(O)c(OC)c1 | inactive |  |
| CN1CCN(Cc2cc(-c3ccc4[nH]c(=O)oc4c3)co2)[C@@H](c2ccc(F)cc2)C1 |  | 50 µM (active) |
| CC(=O)OC/C=C(\C)CCC=C(C)C | inactive |  |
| CCCCCCCCCCCC(=O)OC | inactive |  |
| Oc1ccc2c(c1)OC[C@@H](N1CCC(O)(c3ccc(F)cc3)CC1)[C@H]2O | inactive |  |
| O=C(OCCCCCOC(=O)c1ccccc1)c1ccccc1 |  | 2.98 µM (active) |
| NCC1(Cc2noc(=O)[nH]2)CCCCC1 | inactive |  |
| CCCCOC(=O)CCCCCCCCC(=O)OCCCC | inactive |  |
| CCc1c(C(=O)NN2CCCCC2)nn(-c2ccc(Cl)cc2Cl)c1-c1ccc(Br)cc1 |  | 15.8 µM (active) |
| O=C(O)CCCCC(=O)O | inactive |  |
| Cc1c(C(=O)O)c(O)cc2c1C(=O)c1c(O)c([C@@H]3O[C@H](CO)[C@@H](O)[C@H](O)[C@H]3O)c(O)c(O)c1C2=O | inactive |  |
| Cc1ccc(C)c(O)c1C | inactive |  |
| OC[C@@H](O)[C@@H](O)[C@H](O)[C@H](O)CO | inactive |  |
| C1CCC(SSC2CCCCC2)CC1 | inactive |  |
| Cc1oc(-c2ccccc2)nc1CCOc1cccc2c1ccn2CCC(=O)O |  | 85.2 µM (active) |
| Cc1ccccc1Cl | inactive |  |
| c1cc(-c2ccncc2)ccn1 | inactive |  |
| Cc1cc(=O)[nH]c(=S)[nH]1 | inactive |  |
| Cc1cccc([N+](=O)[O-])c1C | inactive |  |
| CCCCCCOCCO | inactive |  |
| CC(CO)OC(C)CO (configuration not stated) (tested in a mixture with another compound) | inactive |  |
| O=C(O)Cc1ccccc1Nc1c(Cl)cccc1Cl |  | 9.92 µM (active) |
| Cc1ccc(C(C)C)c(O)c1 | inactive |  |
| CN1CCCC1=O | inactive |  |
| Nc1ccc2c(c1)C(=O)c1ccccc1C2=O |  | 31 µM (active) |
| CC1=C(/C=C/C(C)=C/C=C/C(C)=C/CO)C(C)(C)CCC1 |  | 22.2 µM (active) |
| CCCCCCCCCCCCCO | inactive |  |

Each molecule was assayed on Cytochrome P450 7A1 (Homo sapiens) (UniProt P22680) (assay: LTEA_HepaRG_CYP7A1: Life Technologies and Expression Analysis (LTEA) Assay for Cytochrome P450 7A1 (CYP7A1) using HepaRG (AID 2283496)). Settings: mRNA level, 48 h; actives raise or lower the signal.
In short: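 Using 0.5% DMSO as vehicle and baseline, chemicals were tested in duplicate over an 8-point range from 100 uM on HepaRG cells for 48 h; qRT-PCR signals were normalised to ACTB, GAPDH and POLR2A.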

| Structure (SMILES) | outcome | AC50 |
| --- | --- | --- |
| COc1cc(C=O)ccc1O | inactive |  |
| COC(=O)c1ccc(O)cc1 | inactive |  |
| C=CCc1ccc(O)c(OC)c1 | inactive |  |
| CN1CCN(Cc2cc(-c3ccc4[nH]c(=O)oc4c3)co2)[C@@H](c2ccc(F)cc2)C1 | inactive |  |
| CC(=O)OC/C=C(\C)CCC=C(C)C | inactive |  |
| CCCCCCCCCCCC(=O)OC | inactive |  |
| Oc1ccc2c(c1)OC[C@@H](N1CCC(O)(c3ccc(F)cc3)CC1)[C@H]2O | inactive |  |
| O=C(OCCCCCOC(=O)c1ccccc1)c1ccccc1 | inactive |  |
| NCC1(Cc2noc(=O)[nH]2)CCCCC1 | inactive |  |
| CCCCOC(=O)CCCCCCCCC(=O)OCCCC | inactive |  |
| CCc1c(C(=O)NN2CCCCC2)nn(-c2ccc(Cl)cc2Cl)c1-c1ccc(Br)cc1 |  | 37.6 µM (active) |
| O=C(O)CCCCC(=O)O | inactive |  |
| Cc1c(C(=O)O)c(O)cc2c1C(=O)c1c(O)c([C@@H]3O[C@H](CO)[C@@H](O)[C@H](O)[C@H]3O)c(O)c(O)c1C2=O | inactive |  |
| Cc1ccc(C)c(O)c1C | inactive |  |
| OC[C@@H](O)[C@@H](O)[C@H](O)[C@H](O)CO | inactive |  |
| C1CCC(SSC2CCCCC2)CC1 | inactive |  |
| Cc1oc(-c2ccccc2)nc1CCOc1cccc2c1ccn2CCC(=O)O |  | 82.3 µM (active) |
| Cc1ccccc1Cl | inactive |  |
| c1cc(-c2ccncc2)ccn1 | inactive |  |
| Cc1cc(=O)[nH]c(=S)[nH]1 | inactive |  |
| Cc1cccc([N+](=O)[O-])c1C | inactive |  |
| CCCCCCOCCO | inactive |  |
| CC(CO)OC(C)CO (configuration not stated) (tested in a mixture with another compound) | inactive |  |
| O=C(O)Cc1ccccc1Nc1c(Cl)cccc1Cl |  | 1.24 µM (active) |
| Cc1ccc(C(C)C)c(O)c1 | inactive |  |
| CN1CCCC1=O | inactive |  |
| Nc1ccc2c(c1)C(=O)c1ccccc1C2=O |  | 8.9 µM (active) |
| CC1=C(/C=C/C(C)=C/C=C/C(C)=C/CO)C(C)(C)CCC1 |  | 21.9 µM (active) |
| CCCCCCCCCCCCCO | inactive |  |

The molecules below were run on Glutathione S-Transferase (GSTA2), GSTA2 (gene 2939) (assay: LTEA_HepaRG_GSTA2: Life Technologies and Expression Analysis (LTEA) Assay for Glutathione S-Transferase (GSTA2) using HepaRG (AID 2283497)). Settings: mRNA level, 48 h; actives raise or lower the signal.
In short: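 GSTA2 transcript levels came from Fluidigm TaqMan qRT-PCR normalized to three housekeeping genes, fitted in both directions against DMSO. HepaRG cultures received chemicals for 48 h in serum-free induction medium (0.5% DMSO), 8 half-log concentrations up to 100 uM, duplicate.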

| Structure (SMILES) | outcome | AC50 |
| --- | --- | --- |
| COc1cc(C=O)ccc1O | inactive |  |
| COC(=O)c1ccc(O)cc1 | inactive |  |
| C=CCc1ccc(O)c(OC)c1 | inactive |  |
| CN1CCN(Cc2cc(-c3ccc4[nH]c(=O)oc4c3)co2)[C@@H](c2ccc(F)cc2)C1 |  | 12.2 µM (active) |
| CC(=O)OC/C=C(\C)CCC=C(C)C | inactive |  |
| CCCCCCCCCCCC(=O)OC | inactive |  |
| Oc1ccc2c(c1)OC[C@@H](N1CCC(O)(c3ccc(F)cc3)CC1)[C@H]2O | inactive |  |
| O=C(OCCCCCOC(=O)c1ccccc1)c1ccccc1 | inactive |  |
| NCC1(Cc2noc(=O)[nH]2)CCCCC1 | inactive |  |
| CCCCOC(=O)CCCCCCCCC(=O)OCCCC | inactive |  |
| CCc1c(C(=O)NN2CCCCC2)nn(-c2ccc(Cl)cc2Cl)c1-c1ccc(Br)cc1 |  | 31.7 µM (active) |
| O=C(O)CCCCC(=O)O | inactive |  |
| Cc1c(C(=O)O)c(O)cc2c1C(=O)c1c(O)c([C@@H]3O[C@H](CO)[C@@H](O)[C@H](O)[C@H]3O)c(O)c(O)c1C2=O | inactive |  |
| Cc1ccc(C)c(O)c1C | inactive |  |
| OC[C@@H](O)[C@@H](O)[C@H](O)[C@H](O)CO | inactive |  |
| C1CCC(SSC2CCCCC2)CC1 | inactive |  |
| Cc1oc(-c2ccccc2)nc1CCOc1cccc2c1ccn2CCC(=O)O |  | 81.5 µM (active) |
| Cc1ccccc1Cl | inactive |  |
| c1cc(-c2ccncc2)ccn1 | inactive |  |
| Cc1cc(=O)[nH]c(=S)[nH]1 | inactive |  |
| Cc1cccc([N+](=O)[O-])c1C | inactive |  |
| CCCCCCOCCO | inactive |  |
| CC(CO)OC(C)CO (configuration not stated) (tested in a mixture with another compound) | inactive |  |
| O=C(O)Cc1ccccc1Nc1c(Cl)cccc1Cl | inactive |  |
| Cc1ccc(C(C)C)c(O)c1 | inactive |  |
| CN1CCCC1=O | inactive |  |
| Nc1ccc2c(c1)C(=O)c1ccccc1C2=O |  | 10.2 µM (active) |
| CC1=C(/C=C/C(C)=C/C=C/C(C)=C/CO)C(C)(C)CCC1 |  | 52.2 µM (active) |
| CCCCCCCCCCCCCO | inactive |  |

— PubChem BioAssay (EPA / NIEHS)
